This is one part of a sample in which hits are shown more often than they occur.
IDE exosite inh = exo-site inhibitors of human insulin-degrading enzyme; P14735; purified IDE, FL-6b probe fluorescence polarization; hits give low values; z-score at 20 µM; hit rate 6.3% among 17,000; AID 1259349;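 active = z-score of -3 or lower, meaning strong loss of probe binding signal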;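 note: His-tagged human IDE residues 42-1019 made in E. coli with 30 nM FL-6b probe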
Target sequence (P14735 42-1019 limits assumed): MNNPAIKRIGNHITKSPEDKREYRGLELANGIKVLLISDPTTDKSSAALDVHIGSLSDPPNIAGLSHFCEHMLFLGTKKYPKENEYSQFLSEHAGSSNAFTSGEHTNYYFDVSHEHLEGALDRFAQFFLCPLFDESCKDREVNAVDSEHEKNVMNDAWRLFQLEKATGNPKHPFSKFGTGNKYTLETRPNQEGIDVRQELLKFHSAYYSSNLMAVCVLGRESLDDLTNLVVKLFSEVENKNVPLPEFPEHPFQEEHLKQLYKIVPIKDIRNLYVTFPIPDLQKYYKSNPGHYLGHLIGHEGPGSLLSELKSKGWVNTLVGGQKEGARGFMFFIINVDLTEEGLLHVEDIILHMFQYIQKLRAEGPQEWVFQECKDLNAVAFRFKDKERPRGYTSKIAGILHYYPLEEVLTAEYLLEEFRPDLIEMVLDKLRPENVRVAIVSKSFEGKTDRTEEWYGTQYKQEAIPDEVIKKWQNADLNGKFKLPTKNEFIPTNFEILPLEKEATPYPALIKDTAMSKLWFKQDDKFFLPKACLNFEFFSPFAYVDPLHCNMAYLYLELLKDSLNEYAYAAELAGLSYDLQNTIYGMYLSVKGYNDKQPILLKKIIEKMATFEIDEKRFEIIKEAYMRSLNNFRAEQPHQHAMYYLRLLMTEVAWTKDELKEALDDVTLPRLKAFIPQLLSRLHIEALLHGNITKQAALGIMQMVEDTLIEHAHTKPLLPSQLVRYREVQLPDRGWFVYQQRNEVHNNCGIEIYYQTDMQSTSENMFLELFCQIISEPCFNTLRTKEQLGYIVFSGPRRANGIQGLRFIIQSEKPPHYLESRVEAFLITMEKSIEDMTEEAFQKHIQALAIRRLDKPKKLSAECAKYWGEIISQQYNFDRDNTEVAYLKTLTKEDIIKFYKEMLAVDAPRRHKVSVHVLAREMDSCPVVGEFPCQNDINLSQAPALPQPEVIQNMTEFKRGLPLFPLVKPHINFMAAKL
* hit, by the source's call.

SMILES	IDE exosite inh
OC[C@@H]1[C@@H](c2ccccc2)C2(CN(CC3CC3)C2)N1Cc1ccc(F)cc1	0.317
O=C(c1ccccn1)N1CC(=O)N2[C@H](C1)[C@@H](c1ccc(C#CCc3ccccc3)cc1)[C@@H]2CO	0.383
Cc1ccccc1-c1ccc([C@H]2[C@@H](CO)N3CCCCN(S(=O)(=O)Cc4ccccc4)C[C@@H]23)cc1	-1.65
OC[C@@H]1[C@H](c2ccc(C#Cc3ccccc3F)cc2)[C@@H]2CN(CC3CCOCC3)CCCCN12	-1.68
O=C(C[C@@H]1C[C@H]2c3cc(NC(=O)C4CCC4)ccc3O[C@H]2[C@@H](CO)O1)NC1CCCC1	-0.753
Cn1cnc(S(=O)(=O)N2CCCCN3[C@H](CO)[C@@H](c4ccc(-c5cccc(F)c5)cc4)[C@H]3C2)c1	0.0352
CN1C(=O)c2cc(NS(=O)(=O)c3cccc(F)c3)ccc2OC[C@@H]2O[C@H](CC(=O)N3CCc4ccccc4C3)CC[C@@H]21	1.01
CC(C)CC#Cc1ccc([C@@H]2[C@@H](CO)N3C(=O)CN(C(=O)NC(C)C)C[C@H]23)cc1	4.02
COc1ccccc1CNC(=O)C[C@@H]1C[C@@H]2c3cc(NC(=O)C4CCC4)ccc3O[C@@H]2[C@H](CO)O1	0.331
COc1ccccc1NC(=O)N1CCCCN2[C@H](CO)[C@@H](c3ccc(C#Cc4ccccc4)cc3)[C@@H]2C1	3.84
O=C(C1CC1)N1CC(=O)N2[C@H](CO)[C@H](c3ccc(C#Cc4cccc(F)c4)cc3)[C@@H]2C1	-4.18*
COc1cccc(-c2ccc([C@@H]3[C@@H](CO)N4CCCCN(C(=O)c5ccc6c(c5)OCO6)C[C@@H]34)cc2)c1	0.952
CCC(=O)N(C)C[C@H]1N[C@@H](CO)[C@H]1c1ccc(-c2cccc(C#N)c2)cc1	6.51
CCCNC(=O)N1CC(=O)N2[C@H](CO)[C@H](c3ccc(C#Cc4cccc(F)c4)cc3)[C@@H]2C1	-8.46*
O=C1C[C@H](c2ccccc2)C(=O)N[C@@H](c2ccc(F)cc2)C/C=C\CCN1	1.11
CCC(=O)NC[C@@H]1[C@@H](c2ccc(C3=CCCC3)cc2)[C@@H](CO)N1CC1CC1	1.29
C[C@@H]1CCCCO[C@@H](CN(C)C(=O)Nc2ccc3c(c2)OCO3)[C@H](C)CN([C@H](C)CO)C(=O)c2cc(NS(=O)(=O)c3ccc(F)cc3)ccc2O1	1.56
CO[C@H]1CN(C)C(=O)c2ccc(NS(=O)(=O)c3c(C)noc3C)cc2OC[C@@H](C)NC[C@@H]1C	-0.217
Cc1noc(C)c1S(=O)(=O)N(C)C[C@@H]1OCCCC[C@H](C)Oc2ccc(NS(=O)(=O)c3cn(C)cn3)cc2C(=O)N([C@H](C)CO)C[C@@H]1C	1.54
COc1ccc2c3c([nH]c2c1)[C@@H](CO)N(Cc1ccccn1)CC31CCN(C(C)=O)CC1	-3.63*
COCC(=O)N(C[C@H]1N[C@@H](CO)[C@@H]1c1ccc(-c2cccnc2)cc1)C(C)C	-0.768
O=C(CCN1CCCCC1)N[C@H]1CC[C@@H](CC(=O)N2CCC(Cc3ccccc3)CC2)O[C@H]1CO	-0.248
COc1ccc2c3c(n(C)c2c1)[C@@H](CO)N(CC1CC1)CC31CN(Cc2ccc(F)cc2)C1	0.408
CCC(=O)NC[C@H]1[C@@H](c2ccccc2)[C@H](CO)N1C(=O)C1CCC1	0.842
CCCC#Cc1ccc([C@H]2[C@@H](CO)N3CCCCN(Cc4ccncc4)C[C@@H]23)cc1	0.169
SMILES	IDE exosite inh
N#C[C@@H]1[C@H](c2ccc(C#Cc3ccccc3F)cc2)[C@@H](CO)N1C(=O)C1CC1	0.0819
COc1cccc(-c2ccc([C@H]3[C@@H](CO)N4C(=O)CN(C(=O)C5CC5)C[C@@H]34)cc2)c1	-6.51*
COc1ccc2c3c(n(C)c2c1)[C@H](CO)N(S(C)(=O)=O)CC31CCN(C(=O)Nc2cccc(F)c2)CC1	-0.767
COc1cccc(-c2ccc([C@H]3[C@H]4CN(C(=O)c5cccnc5)CC(=O)N4[C@H]3CO)cc2)c1	-0.649
CCCC#Cc1ccc([C@@H]2[C@H]3CN(S(C)(=O)=O)CCCCN3[C@H]2CO)cc1	0.534
C/C=C/c1ccc([C@H]2[C@@H](CO)N(C(=O)CC)[C@@H]2CNC(=O)c2ccncc2)cc1	0.29
CC(C)CC#Cc1ccc([C@@H]2[C@H]3CN(C(=O)NC4CCCCC4)CC(=O)N3[C@H]2CO)cc1	0.858
Cc1ccc(-c2ccc([C@H]3[C@@H](CO)N4C(=O)CN(C(=O)Nc5ccc(F)cc5)C[C@H]34)cc2)cc1	1.58
O=C(c1cc2c(c(-c3cccc(Br)c3)n1)[C@@H](CCO)NC2)N1CCCCC1	1.05
COc1cccc(S(=O)(=O)N2CCCCN3[C@@H](CO)[C@@H](c4ccc(-c5cccnc5)cc4)[C@@H]3C2)c1	-6.27*
COc1ccc(C#Cc2ccc([C@H]3[C@@H](CO)N4CCCCN(C(=O)Nc5ccccc5F)C[C@@H]34)cc2)cc1	1.65
Cc1cccc(-c2ccc([C@@H]3[C@H](CO)N4CCCCN(S(=O)(=O)c5cccs5)C[C@@H]34)cc2)c1	-8.04*
COCC(=O)N1CCCCN2[C@H](C1)[C@@H](c1ccc(C#Cc3ccc(OC)cc3)cc1)[C@@H]2CO	4.06
C/C=C/c1ccc([C@@H]2[C@H](CO)N[C@H]2CNC(=O)c2ccccc2F)cc1	-0.0924
O=S(=O)(c1cccc(F)c1)N1[C@@H]2CNC[C@H]1C2c1ccc(-c2ccccc2F)cc1 (stereo partly specified)	-1.07
CC(=O)NC[C@H]1[C@@H](c2ccc(-c3cccc(F)c3)cc2)[C@@H](CO)N1C(=O)C1CC1	-0.881
COc1ccc2c3c(n(C)c2c1)[C@H](CO)N(S(C)(=O)=O)CC31CCN(Cc2nccs2)CC1	-0.371
CC(C)C#Cc1ccc([C@H]2[C@@H](C#N)N(C(=O)c3ccccn3)[C@@H]2CO)cc1	2.87
N#C[C@@H]1[C@@H](c2ccccc2)[C@@H](CO)N1S(=O)(=O)Cc1ccccc1	0.677
CC(C)CC#Cc1ccc([C@@H]2[C@@H](CO)N3C(=O)CN(C(=O)c4ccc5c(c4)OCO5)C[C@@H]23)cc1	2.24
COc1ccc(C#Cc2ccc([C@@H]3[C@@H](CO)N4C(=O)CN(C(=O)c5ccncc5)C[C@@H]34)cc2)cc1	0.514
Cc1ccccc1-c1ccc([C@H]2[C@@H](CO)N3CCCCN(C(=O)c4cccnc4)C[C@@H]23)cc1	-4.79*
O=C(NCc1cccc(F)c1)[C@@H]1[C@@H](CO)[C@@H]2Cn3c(ccc(-c4ccncc4)c3=O)[C@H]1N2CC1CC1	0.84
O=C(Nc1ccccc1)N1CCCCN2[C@H](CO)[C@@H](c3ccc(C#Cc4cccnc4)cc3)[C@H]2C1	2.07
C[C@@H]1CN([C@H](C)CO)C(=O)c2cc(/C=C/c3ccccc3)cnc2O[C@H]1CN(C)S(=O)(=O)c1ccccc1F	-4.63*
SMILES	IDE exosite inh
O=C(Nc1ccc(F)cc1)N1CC(=O)N2[C@H](CO)[C@@H](c3ccc(-c4ccccc4)cc3)[C@H]2C1	1.63
COc1ccccc1-c1ccc([C@@H]2[C@@H](CO)N(C(=O)CN(C)C)[C@H]2C#N)cc1	-15*
Cc1noc(C)c1NC(=O)N1C[C@@H](O)COC[C@@H]2O[C@H](CC(=O)N[C@H]3CCN(Cc4ccccc4)C3)CC[C@H]21	0.14
CCc1csc(N2[C@H](C#N)[C@@H](c3ccc(-c4cccc(F)c4)cc3)[C@@H]2CO)n1	3.4
CN1CCCCN2[C@H](CO)[C@@H](c3ccc(C#Cc4ccccc4F)cc3)[C@H]2C1	-4.72*
Cc1cccc(-c2ccc([C@@H]3[C@@H](CO)N4CCCCN(CCC(F)(F)F)C[C@H]34)cc2)c1	-2.9
N#C[C@@H]1[C@@H](c2ccc(-c3ccccc3F)cc2)[C@H](CO)N1C(=O)C1CC1	-3.11*
COc1ccc(-c2ccc([C@@H]3[C@@H](C#N)N(C(=O)C4CCCC4)[C@H]3CO)cc2)cc1	0.898

Compound activity (PubChem)
